Data on twelve molecules can be found in PubChem BioAssay (NCATS).

Test [1] in a line: P-glycoprotein substrates identified in KB-8-5-11 adenocarcinoma cell line, qHTS therapeutic library screen (AID 1346987). Note: nearly all actives have a fitted effect of over 65% in size. Note: potency is the fitted concentration of half-maximal effect. In short, it runs like this: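 Steps: plate 500 KB-8-5-11 cells/well in DMEM + 10% FCS (colchicine removed); pin compounds in dose-response; incubate 72 h, 37 degree C, 5% CO2; add CellTiter-Glo, 5 min; read luminescence.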
Test [2] in a line: Primary qHTS for inhibitors of nuclear receptor binding SET domain protein 2 (NSD2) in an isogenic RCH-ACV NSD2 p.E1099K mutant (9B) (AID 1645876). Note: nearly all actives have a fitted effect of over 70% in size. Note: potency is the fitted concentration of half-maximal effect.
Test [3] can be described thus: Primary qHTS for inhibitors of nuclear receptor binding SET domain protein 2 (NSD2) in an RCH-ACV wild type WT cells (2C) (AID 1645877). Note: nearly all actives have a fitted effect of over 70% in size. Note: potency is the fitted concentration of half-maximal effect.
Test [4] can be described thus: Primary redox qHTS assay for identification of artifact compounds. (AID 1845223).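 Note: 0% = DMSO and 100% = reference compound.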 In short, it runs like this: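 Amplex Red (25 uM) and HRP (250 mU/mL) in HBSS, with compounds for 15 min, then 250 uM DTT for 30 min, room temperature, dark. Fluorescence 525/598 nm read; normalized to DMSO and 10 uM DA3003; Hill fit.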
The subject of test [5] is SKOV3. The experiment in a line: Primary qHTS to identify gynecologic anti-cancer compounds using libraries of approved drugs and bioactive compounds (AID 1345084). Note: nearly all actives have a fitted effect of over 55% in size. Note: potency is the fitted concentration of half-maximal effect. To be noted: Gynecologic cancer cell panel viability, ATPlite luminescence, 48 h; series mostly up to 57.5 µM. In short, it runs like this: (§1)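 Measured: luminescence after ATPlite addition (15 min, RT). Exposure: 48 h, 37 C, 5% CO2.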

Test [6] deals with HaCat. Briefly: Cytotoxic Profiling of Annotated Libraries Using Quantitative High-Throughput Screening (AID 1296008). For max response: % is set by controls: 0 for no effect and ±100 for the full control effect. Note: nearly all actives have a fitted effect of over 60% in size. Note: potency is the fitted concentration of half-maximal effect. To be noted: Five cell lines viability, CellTiter-Glo ATP luminescence, 48-72 h; max response: stronger effect = lower value. In short, it runs like this: (§2)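 Cytotoxicity was measured as CellTiter-Glo ATP luminescence, read after 10 min at room temperature. Compound treatment of the cells lasted 48 or 72 hr at 37 degrees Celsius in a qHTS format.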

Test [7] concerns HACAT. Briefly: qHTS assay to identify novel small-molecules to repurpose for Merkel cell carcinoma treatment (AID 1296009). Note: nearly all actives have a fitted effect of over 60% in size. To be noted: MCC and control cell lines, CellTiter-Glo viability, 72 h; at 44.8 µM (top of the series) unless noted. Summed up:
(§3)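 72 hr, 37 degree celsius; NPC 8-pt / MIPE 11-pt dose response; compound pinned in DMSO; CellTiter-Glo, 10 min RT, luminescence; normalized to no-cell and DMSO controls.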

In test [8] the test system is HeLa. Briefly: Primary qHTS to identify gynecologic anti-cancer compounds using libraries of approved drugs and bioactive compounds (AID 1345084). Note: nearly all actives have a fitted effect of over 55% in size. Note: potency is the fitted concentration of half-maximal effect. The following applies: Gynecologic cancer cell panel viability, ATPlite luminescence, 48 h; series mostly up to 57.5 µM. Summed up:
as §1

In test [9] the test system is HEK293. Briefly: Cytotoxic Profiling of Annotated Libraries Using Quantitative High-Throughput Screening (AID 1296008). For max response: % is set by controls: 0 for no effect and ±100 for the full control effect. Note: nearly all actives have a fitted effect of over 60% in size. Note: potency is the fitted concentration of half-maximal effect. To be noted: Five cell lines viability, CellTiter-Glo ATP luminescence, 48-72 h; max response: stronger effect = lower value. Summed up: as §2
Test [10] concerns KB-3-1. The description is as above. The following applies: Five cell lines viability, CellTiter-Glo ATP luminescence, 48-72 h; max response: stronger effect = lower value. In short, it runs like this:
as §2

Test [11] deals with Catechol O-methyltransferase (Homo sapiens) (UniProt P21964). Briefly: Confirmatory Screen for Target Class Profiling of Small Molecule Inhibitors of Methyltransferases (AID 1745852; calls by dose curve; note: potency is the fitted concentration of half-maximal effect). The following applies: MTase-Glo luminescence, SAH detection, recombinant enzyme; measured here: COMT max response; stronger effect = lower value.
The target in test [12] is Guanidinoacetate N-methyltransferase (Homo sapiens) (UniProt Q14353). Described as above. To be noted: activity change, negative = inhibition: at 57.3 µM (top of the series) unless noted.
For test [13], the target named is Nicotinamide N-methyltransferase (Homo sapiens) (UniProt P40261). The description is as above. To be noted: MTase-Glo luminescence, SAH detection, recombinant enzyme; measured here: NNMT max response; stronger effect = lower value.
Test [14] addresses Phenylethanolamine N-methyltransferase (Homo sapiens) (UniProt P11086). Described as above. To be noted: MTase-Glo luminescence, SAH detection, recombinant enzyme; measured here: PNMT max response; stronger effect = lower value.
Test [15] deals with CRL-7250. Briefly: qHTS assay to identify novel small-molecules to repurpose for Merkel cell carcinoma treatment (AID 1296009). Note: nearly all actives have a fitted effect of over 60% in size. To be noted: MCC and control cell lines, CellTiter-Glo viability, 72 h; series mostly up to 92 µM. In short, it runs like this: as §3
The subject of test [16] is NIH3T3. The description is as above. To be noted: MCC and control cell lines, CellTiter-Glo viability, 72 h; at 44.8 µM (top of the series) unless noted. Summed up:
as §3

The nature of test [17]: qHTS drug screen for cell cycle checkpoint inhibitors in PARPi-resistant BRCA-mutant ovarian cancer cell lines. (AID 1963452; calls by dose curve). To be noted: PEO1/OlaR viability, CellTiter-Glo luminescence, 96 h, stronger effect = lower value. In short, it runs like this:
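PEO1, PEO4 and PEO1/OlaR ovarian cancer cells, 600 per well, exposed 96 h at 37C to a dilution series. Viability read by CellTiter-Glo luminescence, normalized to DMSO and empty wells; activity summarized as Z-AUC.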

Test [18] addresses Cytochrome P450 2D6 (Homo sapiens) (UniProt P10635). The experiment in a line: Cytochrome P450 family 2 subfamily D member 6 (CYP2D6) small molecule antagonists: luciferase biochemical (cell-free) qHTS assay (AID 1645840; active = well fitted curve in the direction sought with a large enough effect in the repeat runs; an effect the other way counts as inactive or inconclusive; note: nearly all actives have a fitted effect of over 55% in size; note: potency is the fitted concentration of half-maximal effect; for activity change, negative = inhibition: % is set by controls: 0 for no effect and ±100 for the full control effect). In short, it runs like this: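 P450-Glo luminescent screen: recombinant CYP2D6 enzyme–proluciferin substrate mix preincubated with compound 10 min at room temperature, then NADPH regeneration added for 1 h at room temperature. Detection reagent added for 20 min; luciferin light read as relative luminescence units.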

The target of test [19] is Cytochrome P450 2C9 (Homo sapiens) (UniProt P11712). The experiment in a line: Cytochrome P450 family 2 subfamily C member 9 (CYP2C9) small molecule antagonists: luciferase biochemical (cell-free) qHTS assay (AID 1645842; active = well fitted curve in the direction sought with a large enough effect in the repeat runs; an effect the other way counts as inactive or inconclusive; note: nearly all actives have a fitted effect of over 55% in size; note: potency is the fitted concentration of half-maximal effect; for activity change, negative = inhibition: % is set by controls: 0 for no effect and ±100 for the full control effect). Summed up: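 Luminescence, after 20 min with luciferin detection reagent, reflected CYP2C9 turnover during a 1 h NADPH-driven reaction at 37C. Enzyme-substrate mix contained 0.4% bovine serum albumin and was preincubated with compound 10 min at room temperature.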

Molecules are shown by their SMILES. Inconclusive results are not listed. Calls of active or inactive are those of the source. Unless noted, calls come from the whole dose curve; as a rule, active = well fitted curve in the direction sought with a large enough effect; inconclusive = small, poorly fitted or top-dose-only effect, or another doubt; inactive = no such curve, though single readings can be large; an effect the other way counts as inactive or inconclusive.

Sequence of Cytochrome P450 2D6 (Homo sapiens) (P10635 whole entry, looked up): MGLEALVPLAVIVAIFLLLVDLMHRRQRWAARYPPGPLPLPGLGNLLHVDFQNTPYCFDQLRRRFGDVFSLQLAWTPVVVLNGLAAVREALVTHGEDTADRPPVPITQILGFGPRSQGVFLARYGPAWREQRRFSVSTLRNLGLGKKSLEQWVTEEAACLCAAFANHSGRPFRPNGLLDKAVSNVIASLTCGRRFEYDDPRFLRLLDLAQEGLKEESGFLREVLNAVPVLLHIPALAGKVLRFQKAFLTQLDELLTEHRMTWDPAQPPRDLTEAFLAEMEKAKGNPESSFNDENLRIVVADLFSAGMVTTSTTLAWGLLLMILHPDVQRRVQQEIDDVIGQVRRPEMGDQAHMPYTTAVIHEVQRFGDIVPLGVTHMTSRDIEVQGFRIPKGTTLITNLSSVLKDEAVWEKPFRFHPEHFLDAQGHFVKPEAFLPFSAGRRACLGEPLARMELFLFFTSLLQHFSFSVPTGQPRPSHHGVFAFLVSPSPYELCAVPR
Sequence of Catechol O-methyltransferase (Homo sapiens) (P21964 whole entry, looked up): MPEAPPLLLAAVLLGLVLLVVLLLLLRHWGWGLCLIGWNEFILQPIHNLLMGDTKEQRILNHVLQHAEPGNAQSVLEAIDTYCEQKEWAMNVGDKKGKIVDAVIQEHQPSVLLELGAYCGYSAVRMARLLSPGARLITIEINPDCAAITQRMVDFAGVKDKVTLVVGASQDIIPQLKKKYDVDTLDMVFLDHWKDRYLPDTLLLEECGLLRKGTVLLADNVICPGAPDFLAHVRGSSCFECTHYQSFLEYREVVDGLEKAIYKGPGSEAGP
Sequence of Nicotinamide N-methyltransferase (Homo sapiens) (P40261 whole entry, looked up): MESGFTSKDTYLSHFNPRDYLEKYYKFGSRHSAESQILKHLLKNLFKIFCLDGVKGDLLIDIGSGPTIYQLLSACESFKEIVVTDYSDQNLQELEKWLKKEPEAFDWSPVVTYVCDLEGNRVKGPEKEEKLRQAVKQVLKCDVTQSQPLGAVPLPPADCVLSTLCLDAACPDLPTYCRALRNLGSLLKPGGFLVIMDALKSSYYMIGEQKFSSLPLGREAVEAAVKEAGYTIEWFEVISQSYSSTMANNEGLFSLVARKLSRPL
Sequence of Cytochrome P450 2C9 (Homo sapiens) (P11712 whole entry, looked up): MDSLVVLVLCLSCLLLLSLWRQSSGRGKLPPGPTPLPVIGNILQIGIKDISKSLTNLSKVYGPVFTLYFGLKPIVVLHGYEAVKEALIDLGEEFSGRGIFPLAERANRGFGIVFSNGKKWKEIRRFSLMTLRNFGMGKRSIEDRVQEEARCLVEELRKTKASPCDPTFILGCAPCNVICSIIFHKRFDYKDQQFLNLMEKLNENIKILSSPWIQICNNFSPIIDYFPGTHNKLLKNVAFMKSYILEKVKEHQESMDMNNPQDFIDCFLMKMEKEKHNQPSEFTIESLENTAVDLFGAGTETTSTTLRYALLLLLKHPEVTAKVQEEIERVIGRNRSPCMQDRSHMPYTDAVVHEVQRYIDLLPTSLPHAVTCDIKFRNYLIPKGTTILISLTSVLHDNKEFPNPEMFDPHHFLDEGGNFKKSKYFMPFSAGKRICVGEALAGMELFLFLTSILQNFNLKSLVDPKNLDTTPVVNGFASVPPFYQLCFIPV
Sequence of Phenylethanolamine N-methyltransferase (Homo sapiens) (P11086 whole entry, looked up): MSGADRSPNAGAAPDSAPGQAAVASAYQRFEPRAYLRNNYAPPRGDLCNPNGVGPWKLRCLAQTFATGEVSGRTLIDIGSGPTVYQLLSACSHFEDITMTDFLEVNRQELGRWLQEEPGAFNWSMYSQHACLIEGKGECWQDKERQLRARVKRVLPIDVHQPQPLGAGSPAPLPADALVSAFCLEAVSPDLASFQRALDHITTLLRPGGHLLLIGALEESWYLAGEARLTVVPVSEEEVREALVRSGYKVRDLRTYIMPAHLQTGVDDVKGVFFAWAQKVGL

Regarding `C/C=C(\C)C(=O)O[C@H]1CC2C(=C1C)[C@H]1OC(=O)[C@](C)(O)[C@]1(O)[C@H](OC(=O)CCC)C[C@@]2(C)OC(C)=O` (stereo not given in full), the Potency result in test [1], in test [4] and in test [5] was “inactive” each time. In addition, the Potency in [2] was 1 µM (active); in test [3] it was 0.709 µM (active).
In the case of `CCC(C)C1NC(=O)C(C(C)=O)=C1O` (stereo not given), the Potency entry in test [4], in test [8] and in [5] was “inactive” each time. In addition, the outcome in test [6] is “inactive”. The outcome in [7] was “inactive [at 92 µM]”.
As to `CC[C@@H]1/C=C/C=C/C[C@H](C)C(O)[C@](C)(O)C(=O)[C@H](C)C(O)[C@H](C)C(=O)[C@H](C)[C@@H](O)[C@H](C)/C=C/C(=O)O[C@H]2[C@@H](C)[C@@H](CC1)O[C@]1(O[C@H](C[C@H](C)O)[C@H](C)CC1=O)[C@@H]2C` (stereo not given in full), the Potency is 0.123 µM (active) in [2], 0.138 µM (active) in test [3], 0.0174 µM (active) in [9] and 0.0491 µM (active) in test [10]. Also, the redox activity (% of DA3003) in test [4] is 13.1% [at 11.5 µM] (inactive). Besides, the max response in [6] was -17.7% (inactive).
Take `CN1CN(c2ccccc2)C2(CCN(CCCC(=O)c3ccc(F)cc3)CC2)C1=O`: the results for the Potency in test [2] and in [9] were 23 µM (active) and 14.6 µM (active), respectively. In addition, the max response in test [6] is 2.53% (inactive); in test [10], -4.39% (inactive). Also, the Potency result in test [8] and in test [5] was “inactive” throughout.
Consider `C=C(CO)[C@@]12O[C@@H]1[C@@]1(C)C(=CC2=O)CC[C@@H](O)[C@@H]1C`, for which the Potency was 13 µM (active) in [1], 12.9 µM (active) in [2], 12.9 µM (active) in [3] and 23.1 µM (active) in [9]. The Potency entry in [4] and in [8] was “inactive” throughout. Moreover, the outcome in [6] and in test [7] was “inactive” each time.
For the molecule `C[C@H]1CCC[C@H](O)CCC/C=C/c2cc(O)cc(O)c2C(=O)O1`, the Potency in test [2] is 14.5 µM (active); in test [12], 3.41 µM (active). Moreover, the results for the activity in test [11], in test [13] and in test [14] were -96.3%, -89% and -98.1%, respectively. Also, the Potency result in test [4], in test [15], in test [8] and in test [5] was “inactive” each time. In addition, the outcome in test [16] was “inactive”.
With `Cc1ncc(OC[C@@]2(c3cccc(F)c3)C[C@H]2C(=O)Nc2ccc(F)cn2)c(C)n1`, the Potency result in test [2] was “inactive”. For the same molecule, the results for the Z-AUC in test [17], in test [17] (measured here: PEO1 parental Z-AUC) and in test [17] (measured here: PEO4 Z-AUC) were -0.208 (inactive), -0.55 and 0.108, respectively. For the same molecule, the max response in test [9] was 4.45% (inactive). For the same molecule, the outcome in test [6], in test [7] and in test [16] was “inactive” each time.
For `C[C@H]1CN(CC[C@H](O)C2CCCCC2)CC[C@@]1(C)c1cccc(O)c1`, the Potency entry in [1], in [4], in [8] and in test [5] was “inactive” each time. Besides, in test [18], the Potency is 5.35 µM (active). Also, the max response in test [6] was 3.77% (inactive).
For the molecule `CC(=O)NCCCOc1ccc(C(=O)N2CCC(N3C(=O)CCc4ccccc43)CC2)cc1`, the Potency result in test [1], in test [18], in test [19], in test [4], in [8] and in test [5] was “inactive” in each case. Besides, the max response in test [10] was 5.83% (inactive).
As for `O=C1Nc2ccc3ncsc3c2/C1=C/c1cnc[nH]1`, the Potency in test [1] was 1.64 µM (active); in [18] it was 1.69 µM (active); in test [19] it was 3.38 µM (active); in test [2], 0.649 µM (active); in test [9], 5.17 µM (active); in test [6], 4.11 µM (active). In addition, the Potency was 2.31 µM (active) in test [10] and 22.4 µM (active) in test [8]. Moreover, the values for the activity in test [11], in [13] and in test [14] were -10.3%, -8.72% and -10%, respectively. Besides, the activity change, negative = inhibition in [12] is -5.42%. The Potency entry in test [4] is “inactive”.
Regarding `CCOP(=O)(OCC)Oc1ccc2c(C)cc(=O)oc2c1`, the Potency entry in test [4], in test [8] and in test [5] was “inactive” throughout. In addition, the max response in test [6] is -15.5% (inactive).
As to `Cc1ccccc1C1=CCN(C)CC1`, the Potency entry in test [1], in test [2], in test [3] and in test [8] was “inactive” each time. Further, the max response in test [9] was -19.5% (inactive); in [6], -6.61% (inactive); in [10], 6.53% (inactive).
